Source: PubChem (several laboratories)
An excerpt weighted towards active compounds, which were near 4% of everything screened.
Jurkat NFkB inh: inhibitors of the PMA/ionomycin-induced NF-kB reporter in Jurkat cells; PMA/ionomycin-induced NF-kB luciferase reporter, luminescence; AID 435003; inhibition, % at 4 µM; 0.53% of 330,000 active; in the data active = inhibition above about 50%
Beta apoptosis: beta cell apoptosis inhibition. INS-1E cytokine-induced death, ATP luminescence, 48 h; percent of positive-control rescue, neutral wells zero. protection from apoptosis, % (no concentration beside the values). 0.8% of 300,000 active. AID 435005;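 active = Every replicate reaches about 75%, or at least half do and their mean reaches it too, limit read from the data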;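 note: 0% = cytokine-treated negative control wells and 100% = positive control rescue; higher means more ATP so stronger rescue from cytokine killing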
Mdm2 MdmX PPI: inhibitors of human Mdm2/MdmX interaction. O15151+Q00987. SaOS-2 split-luciferase Mdm2/MdmX complementation, luminescence. inhibition, % at 8 µM. 3% of 330,000 active. AID 485346;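 active = inhibition of at least 50% at 8 µM in the primary screen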
Gli-Sufu block: blocks Gli-Sufu signaling in a luciferase reporter; Sufu-KO-LIGHT fibroblasts, Gli luciferase reporter luminescence; inhibition, % at 5 µM; 0.74% of 340,000 active;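 active = inhibition above about 55%, limit read from the data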;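 note: 0% = DMSO-treated cells and 100% = wells with medium but no cells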
697 NFkB inh: inhibitors of the PMA/ionomycin-induced NF-kB reporter in 697 B cells; 697 B-cell NF-kB luciferase reporter, 16 h; inhibition, % at 4 µM; 0.33% of 330,000 active; in the data active = inhibition above about 35%
Mdm2-MdmX conf: human Mdm2/MdmX binding inhibition, confirmed. AID 489028. shares compounds with Mdm2 MdmX PPI. luminescent assay. 55% of 10,000 active. inhibition, % at 8 µM; in the data active = inhibition above about 40%
FLuc counter: inhibits full-length luciferase, flagging false Mdm2/MdmX hits. shares compounds with Mdm2 MdmX PPI. SaOS-2 full-length luciferase counterscreen, luminescence. inhibition, % at 8 µM. 77% of 6,200 active;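 active = mean inhibition at 8 µM reaching about 37%, which flags the compound as non-specific, limit read from the data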;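 note: p53-null SaOS-2 cells with luciferase driven by a doxycycline-inducible promoter; compound on cells about two nights before reading with doxycycline added after day one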
Active calls of the source: *; . = no result given.

SMILES	Jurkat NFkB inh	Beta apoptosis	Mdm2 MdmX PPI	Gli-Sufu block	697 NFkB inh	Mdm2-MdmX conf	FLuc counter
O=C(ONC1=NCCCCC1)c1c(F)cccc1F	0	-5	65*	-2	-13	27	.
COc1ccc(NC(=O)COC(=O)CO/N=C(\C)c2ccc3c(c2)OCO3)cc1S(N)(=O)=O	8	-3	-9	-19	15	.	.
Fc1ccc(-c2cn(-c3ccccc3)c3[n+]2CCS3)cc1	4	25	14	21	-30	.	.
Cc1cccc(C(=O)NCCC(=O)NCc2ccccc2Cl)c1	4	-1	21	2	16	.	.
COc1ccc(S(=O)(=O)N2CCN(S(=O)(=O)c3ccc4c(c3)OCCO4)CC2)cc1	21	0	58*	6	19	15	.
Cc1ccc(Cn2c(=N)c(C(=O)NC3CCCC3)cc3c(=O)n4ccccc4nc32)cc1	32	0	50*	23	32	4	.
CCC(C)N(C)C(=O)c1cc2ccccc2c(-c2ccccc2Cl)n1 (centres undefined)	-11	-12	28	6	16	.	.
CSc1nc2c(cnn2-c2ccc(C)c(C)c2)c(=O)[nH]1	-3	.	53*	10	-5	5	.
CC(=O)OC[C@]12CC[C@H]3[C@@](C)(CC[C@H]4C(C)(C)CCC[C@]34C)[C@@H]1C[C@H](C1=CC(=O)O[C@@H]1OC(C)=O)O2	5	2	63*	.	-8	-12	.
COc1cc(/C=C(\C#N)c2ccccn2)ccc1OCC(=O)Nc1cccc(C(F)(F)F)c1	-10	-5	61*	-5	0	52*	57*
O=c1[nH]c(N/N=C/c2cc3c(cc2[N+](=O)[O-])OCO3)nc2ccccc12	-10	-5	64*	-16	14	6	.
COc1ccc(NC(=S)NC(=O)c2ccc3c(c2)OCCO3)cc1	-100	-6	-144	-95	-102	.	.
Cc1csc(=O)n1CCC(=O)OCc1nnc(-c2ccc([N+](=O)[O-])cc2)o1	-16	0	-5	-4	9	.	.
Cc1cccc(CN2C(=O)/C(=C\c3ccc(C(=O)NCCCN4CCN(C)CC4)cc3)Oc3ccccc32)c1	40	22	100*	.	-12	56*	36*
Cc1noc(-c2ccc(C(F)(F)F)cc2)c1NC(=O)Nc1ccc(Cl)cc1	9	105*	95*	11	-13	76*	24
CCN(C(=O)CSc1nnc(-c2ccco2)n1C)c1c(N)n(Cc2ccccc2)c(=O)[nH]c1=O	0	-11	16	-6	14	.	.
O=C(NCCc1ccco1)C(=O)NCC1OCCCN1S(=O)(=O)c1ccc(F)cc1 (centres undefined)	-11	2	0	-15	-7	.	.
CC12CC(c3ccccc3O1)N(C(=O)c1ccco1)C(=S)N2c1ccccc1 (centres undefined)	15	-1	63*	8	-2	9	.
CC(C)C1Cc2nc(Cl)c(C#N)cc2CO1 (centres undefined)	4	.	7	6	12	.	.
O=C(c1ccc(Cl)c(Cl)c1)N1CCC(=O)N(C(COCc2ccccc2)Cc2ccccc2)CC1 (centres undefined)	14	-1	61*	29	8	48*	90*
CC(=O)c1cccc(N=Cc2c(O)c3ccccc3oc2=O)c1	13	-9	38	-14	8	.	.
O=C1C(=O)N(c2nccs2)C(c2ccccc2F)/C1=C(\O)c1ccc2c(c1)OCCO2 (centres undefined)	-5	-7	71*	11	19	68*	37*
O=S(=O)(CC(CN1CCCC1)N1CCCC1)c1ccc2ccccc2c1 (centres undefined)	4	-3	75*	5	0	85*	56*
COc1ccc(-c2cc(C(=O)Nc3sc4c(c3C#N)CCCC4)c3ccccc3n2)cc1	.	-2	.	-1	.	.	.
COc1cc(NC(=O)CSc2nc3[nH]ncc3c(=O)n2-c2ccc(Cl)cc2)cc(OC)c1	-7	.	59*	-6	11	25	.
SMILES	Jurkat NFkB inh	Beta apoptosis	Mdm2 MdmX PPI	Gli-Sufu block	697 NFkB inh	Mdm2-MdmX conf	FLuc counter
COc1ccc(C(=O)O/N=C(\N)Cc2ccc(Cl)c(Cl)c2)cc1OC	2	7	101*	-2	-28	100*	27
CN(C)C(=O)CCc1ccc2c3c([nH]c2c1)[C@]1(CCC2CCCC2)[C@@H](C(=O)N2CCOCC2)C[C@H](CC(=O)NCCC2=CCCCC2)C(=O)N1CC3	.	.	54*	0	2	57*	61*
Nc1c(C(=O)NCc2ccc(F)cc2)c2nc3ccccc3nc2n1CCCN1CCOCC1	2	-8	54*	7	-20	20	.
O=C(N/N=C/c1cccs1)c1cccc(S(=O)(=O)Nc2ccc(Cl)cc2)c1	-10	0	31	-7	15	.	.
Cc1ccc(OCC(=O)Nc2ccc(Cl)cc2)c(-n2nc3ccccc3n2)c1	-5	47	78*	3	8	72*	81*
Cc1ccc(OC(F)F)c(NC(=O)Nc2cccc(C(F)(F)F)c2)c1	5	66	88*	-4	11	59*	24
N#CCC(=O)N/N=C/c1cn(Cc2cccc3ccccc23)c2ccccc12	32	31	66*	-14	-51	64*	55*
COc1ccc(NC(=O)Nc2ccc3c(c2)N(C)C(=O)CS3)cc1OC	5	1	35	-3	17	.	.
CCCCN(CCCC)C(=O)CN(C)S(=O)(=O)c1ccc2c(c1)n(C)c(=O)c(=O)n2C	15	.	9	3	14	.	.
Cc1nnc(-c2ccc(Oc3ccc(Br)cc3)c([N+](=O)[O-])c2)o1	-14	0	3	.	-11	.	.
CN(C)CCCNC(=S)NCC(c1ccc(Cl)cc1Cl)c1c[nH]c2ccccc12 (centres undefined)	-9	17	89*	6	16	65*	29
Cc1ccc(-c2csc(NC(=O)C[n+]3cc(-c4ccc(C)cc4)n4c3CCC4)n2)cc1	17	11	56*	4	0	12	.
CCOc1cccc2sc(N(CCCN(C)C)C(=O)c3ccc(S(=O)(=O)N4CCc5ccccc5C4)cc3)nc12	38	2	82*	19	-64	35	.
O=C(C1CCN(S(=O)(=O)c2cc(Cl)ccc2Cl)CC1)N1CCCC1	-19	-1	-4	-9	1	.	.
O=C(NCCc1c[nH]c2ccccc12)C(=O)NCC1OCCN1S(=O)(=O)c1ccccc1 (centres undefined)	-2	-3	17	-5	22	.	.
COC(=O)/N=C/c1c(NCc2ccccc2)nc2c(C)cccn2c1=O	-13	-6	70*	2	2	33	.
COC(=O)c1c(-c2ccc(C)cc2)csc1NC(=S)NC(=O)c1ccc(F)cc1	-6	11	23	6	-24	.	.
CCCOc1c(Cl)cc(C(=O)NC)cc1OC	-4	-1	24	-2	8	.	.
COc1ccc(COc2cc(-c3cccc(OC)c3)nc3ccc(NC(C)=O)cc23)cc1	1	2	-15	0	1	.	.
NS(=O)(=O)c1ccc(N/N=C/c2ccccc2C(=O)O)c([N+](=O)[O-])c1	-2	-5	9	5	5	.	.
Cc1sc2ncnc(Sc3nnnn3-c3ccc(Cl)cc3)c2c1C	8	3	101*	18	-28	79*	54*
